Results taken from PubChem BioAssay (NCI).
Compounds without any hit were thinned out: in the full panel of roughly 79,000, 15% have a hit. Rule as the data show it: active = growth inhibition above about 70%; inactive = the rest. Where a SMILES comes first, the peptide text is derived from it. Bridges are numbered along the chain shown (N, C = ends).

How the values were obtained:
[1] = NCI Yeast Anticancer Drug Screen. Data for the rad50 strain (AID 155);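 also: 0% = growth of vehicle-only cultures of the same strain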; settings: S. cerevisiae rad50 strain growth inhibition; at 50.0 µM; active compounds read high
How it was run: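 DNA repair mutant yeast, compound exposure, growth read-out; inhibition is taken relative to vehicle.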

[2] = NCI Yeast Anticancer Drug Screen. Data for the mec2-1 strain (AID 157); settings: S. cerevisiae mec2-1 strain, at 50.0 µM, active compounds read high
How it was run: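 Each compound was tested on mec2-1 yeast, a strain altered in DNA damage repair or cell cycle control. Growth inhibition is reported relative to vehicle.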

[3] = NCI Yeast Anticancer Drug Screen. Data for the sgs1 mgt1 strain (AID 161);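 also: 0% = growth of cultures given vehicle only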; settings: S. cerevisiae sgs1 mgt1 strain, at 50.0 µM, active compounds read high
How it was run: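 Mutant yeast exposed to compound; growth scored against vehicle-only wells.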

[4] = NCI Yeast Anticancer Drug Screen. Data for the cln2 rad14 strain (AID 165);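 also: 0% = growth equal to vehicle treated cultures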; settings: S. cerevisiae cln2 rad14 strain, at 50.0 µM, active compounds read high
How it was run: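 Test compounds were added to cln2 rad14 yeast cultures; inhibition of growth was then determined by comparison with vehicle treatment.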

[5] = NCI Yeast Anticancer Drug Screen. Data for the bub3 strain (AID 167); settings: S. cerevisiae bub3 mutant strain, at 50.0 µM, active compounds read high
How it was run: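 In this screen, a yeast mutant lacking normal mitotic checkpoint function is challenged with compound. Relative growth versus vehicle gives the inhibition value.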

[6] = NCI Yeast Anticancer Drug Screen. Data for the mlh1 rad18 strain (AID 175); settings: S. cerevisiae mlh1 rad18 strain growth inhibition; at 50.0 µM; active compounds read high
How it was run: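 Inhibition values reflect reduced growth of mutant yeast versus vehicle-treated controls following compound exposure; the mutations affect DNA damage repair.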

Measured: growth inhibition

CCC1COS(=O)(=O)CS(=O)(=O)O1 (stereo not drawn)
inactive: [1] -27.6% | [2] -16.2% | [3] -3.35% | [4] -40.9% | [5] 11.8% | [6] 3.1%

CC1(C)OCC(C2OC3OC(C)(C)OC3C2OP(=O)(N2CC2)N2CC2)O1 (stereo not drawn)
inactive: [1] -16.1% | [2] -31.4% | [3] -38.9% | [4] -49.2% | [5] -70.8% | [6] -73.4%

O=C(CSc1cc(Cl)c(Cl)cc1Cl)Nc1cccc(Cl)c1
inactive: [1] -7.9% | [2] -6.9% | [3] 6.3% | [4] -12.6% | [5] -2.85% | [6] 3.5%

CC(C)(C)SC1C(O)C(CO)OC1n1ccc(Nc2ccccc2)nc1=O (stereo not drawn)
inactive: [1] -17.9% | [2] 10.8% | [3] -24.6% | [4] -15.8% | [5] 1.55% | [6] 4.65%

CC(=O)Nc1nc(Cl)c2cc[nH]c2n1
inactive: [1] -1.05% | [2] 2.5% | [3] -5.5% | [4] -10.3% | [5] -11.9% | [6] -11.6%

C=CCSC(=S)NC
inactive: [1] -6.2% | [2] -7.5% | [3] -2.7% | [4] 10.2% | [5] -0.9% | [6] 8.4%

C/C(CC(=O)Nc1ccc(C)cc1C)=N/N=C(N)N
inactive: [1] -10.8% | [2] -17.2% | [3] -15.2% | [4] 15.4% | [5] -17.7% | [6] -17.1%

COc1ccc(NC(=S)N(CCC#N)C2CCCCC2)cc1
inactive: [1] -1.1% | [2] -24.3% | [3] -3% | [4] 16.8% | [5] -1.5% | [6] -4.05%

CCCCCCCCC1CCC(=O)O1 (stereo not drawn)
inactive: [1] 19.8% | [2] 1.8% | [3] 16.7% | [4] 7.45% | [5] 7.25% | [6] 9%

O=C(O)/C=C/C(=O)Nc1ccc(C(=O)O)cc1
inactive: [1] 22.9% | [2] -27.3% | [3] 10.2% | [4] 7.6% | [5] -20.9% | [6] -3.7%

O=Cc1cccc2c([N+](=O)[O-])cccc12
inactive: [1] 55.5% | [2] 19.5% | [3] 32.6% | [4] 6.95% | [5] -1.9% | [6] 49.5%

CCOc1ccc(NC(=O)Oc2ccc(-c3ccccc3)cc2)cc1
inactive: [1] 15.8% | [2] 33.5% | [3] 24.4% | [4] -12% | [5] 56.7% | [6] 48.1%

NCC(=O)c1c[nH]c(=O)[nH]c1=O
inactive: [1] -8.85% | [2] -5.05% | [3] -12.2% | [4] -42.5% | [5] -10.3% | [6] 4.4%

COC(=O)Cc1nc2ccccc2[nH]c1=O
inactive: [1] -1.15% | [2] -3.25% | [3] -10.3% | [4] -29.2% | [5] -16.8% | [6] -5.7%

CC(C)OC(=O)N[C@@H]1c2ccccc2CC[C@H]1I
inactive: [1] 24.5% | [2] 5.8% | [3] 19.3% | [4] -36.5% | [5] 24.7% | [6] 3.55%

CC1=C(C(=O)OC2CC3CCC2(C)C3(C)C)C2Nc3ccccc3N(C)C2O1 (stereo not drawn)
inactive: [1] -4.75% | [2] -8.8% | [3] -3.65% | [4] -3.2% | [5] -8.4% | [6] 6.95%

C=CCOCn1ccc(=O)[nH]c1=O
inactive: [1] 4.35% | [2] -3.05% | [3] 5.85% | [4] 3% | [5] 3.2% | [6] -3.05%

COC(=O)C1C(=O)c2ccccc2C(C)C1c1ccccc1C (stereo not drawn)
inactive: [1] 5% | [2] 41.4% | [3] 26.2% | [4] 4.15% | [5] 55.8% | [6] 27.6%

COc1ccc(C(c2cc(OC)c(OC)c(OC)c2)N2C(=O)CCC2C(=O)O)cc1 (stereo not drawn)
inactive: [1] -21.6% | [2] -13.6% | [3] -16.6% | [4] -11.8% | [5] -4.15% | [6] -8.3%

Oc1ccc(C(c2ccc(O)cc2)c2ccc(O)cc2)cc1
inactive: [1] 2.1% | [2] 3.9% | [3] 29.9% | [4] 19.1% | [5] 22.1% | [6] -18.2%

Cc1cc(NC(=O)C(=O)CC(=O)c2ccc(Cl)s2)no1
inactive: [1] -51.3% | [2] 4.95% | [3] -8.55% | [4] -56.4% | [5] -6.7% | [6] -2.6%

O=C(CCn1ccnc1[N+](=O)[O-])NCCCn1ccnc1[N+](=O)[O-]
inactive: [1] -24.1% | [2] -2.15% | [3] -42.4% | [4] -1% | [5] -34.4% | [6] -52.2%

C/C(=N\O)c1cccc[n+]1Cc1ccccc1
inactive: [1] 12.2% | [2] 12.7% | [3] -15.8% | [4] -21.6% | [5] 17.8% | [6] -3.6%

Cc1ccc(S(=O)(=O)Oc2cc(-c3ccccc3)nc3ccccc23)cc1
inactive: [1] 5.35% | [2] -7.25% | [3] 2.95% | [4] 11.7% | [5] 27.6% | [6] 9.85%

CC12CCC(CC1C(=O)O)C2 (stereo not drawn)
inactive: [1] 19.4% | [2] 16.3% | [3] 24.9% | [4] 22.1% | [5] 9.75% | [6] 15.3%

CC1C2CC(C/C2=N/O)C1(C)C (stereo not drawn)
inactive: [1] 19.7% | [2] 19.1% | [3] 36.5% | [4] 29.1% | [5] 11.3% | [6] 21.6%

O=C(Nc1cc2c(cc1[N+](=O)[O-])-c1c(F)cccc1C2)C(F)(F)F
inactive: [1] 9.8% | [2] 1.4% | [3] 8.25% | [4] -14.2% | [5] 4.9% | [6] 2.15%

CSc1nc(N)c(C(N)=O)cc1C#N
inactive: [1] 5.45% | [2] 2.6% | [3] -5.4% | [4] -32.8% | [5] -16.6% | [6] 8.55%

Cc1cc(C(c2ccccc2)c2cc(C)cc(C(C)(C)CC(C)(C)C)c2O)c(O)c(C(C)(C)CC(C)(C)C)c1
inactive: [1] 3.9% | [2] 5% | [3] -10% | [4] 20.8% | [5] 5.2% | [6] 8%

COc1cc(OC)c(OC)cc1/C=N/N=C(\N)NO
inactive: [1] -12.3% | [2] 0.5% | [3] -1.95% | [4] 3.05% | [5] -13.1% | [6] -10.4%

O=C(O)CNC(CO)(CO)CO
inactive: [1] -55% | [2] -60.8% | [3] -36% | [4] -19.8% | [5] -10.8% | [6] -43%

O=C(Nc1ccc(Cl)cc1)NS(=O)(=O)c1coc2ccccc2c1=O
inactive: [1] 9.65% | [2] 7.3% | [3] -5.75% | [4] 18.6% | [5] 11.6% | [6] 23.1%

CSc1nc(NC2OCC(OC(C)=O)C(OC(C)=O)C2OC(C)=O)c(N=CC=Nc2c(NC3OCC(OC(C)=O)C(OC(C)=O)C3OC(C)=O)nc(SC)[nH]c2=O)c(=O)[nH]1 (stereo not drawn)
inactive: [1] 11.8% | [2] -7.9% | [3] -0.35% | [4] 7.15% | [5] -1.65% | [6] 8.25%

C=C1CC(OC(=O)c2ccc([N+](=O)[O-])cc2)C1
inactive: [1] 1.5% | [2] -16.6% | [3] -16.5% | [4] -8.65% | [5] 3.7% | [6] -8.5%

Cc1cc(=O)[nH]c(NN2C(Cl)C(=O)C2c2cccc([N+](=O)[O-])c2)n1 (stereo not drawn)
inactive: [1] 18.1% | [2] -32.5% | [3] -0.3% | [4] -7.1% | [5] -7.45% | [6] -33.6%

COC(=O)C1CCC(=O)NCCCCC(NC(=O)C(N)CC(=O)O)C(=O)N1 (stereo not drawn) (H-Asp-Lys-Glu-OMe; lactam 2-3; configuration not given here)
inactive: [1] 5.4% | [2] 4% | [3] 11.3% | [4] -1.9% | [5] 15.1% | [6] -27.9%

Cc1ccc(C2(O)c3ccccc3N=NN2C)cc1 (stereo not drawn)
inactive: [1] 2.6% | [2] 0.5% | [3] 4% | [4] -16.8% | [5] 14% | [6] 9.75%

CCOC(=O)Cn1c2ccccc2c(=O)c2cc(C)c(C)c(C#N)c21
inactive: [1] 13.4% | [2] -12.9% | [3] -11.6% | [4] 9% | [5] 8.5% | [6] 8.1%
